# Measurements published in PubChem BioAssay (NCATS).
# “And” between values parts separate entries of the source, which are not always exact repeats. Equal entries are not always repeated. Inconclusive results are not listed. Where a call stands in place of a potency, no number is given. Values without a mark were called inactive. The source made the active and inactive calls. Calls come from the whole dose curve; as a rule, active = well fitted inhibition curve with a large enough effect; inconclusive = small, poorly fitted or top-dose-only effect; inactive = flat fitted curve, though single readings scatter.
# Legend:
# PAD = experiment: qHTS profiling for inhibitors of Plasmodium falciparum proliferation (AID 504749); note: potency is the fitted concentration of half-maximal effect; details: P. falciparum in erythrocytes, SYBR Green DNA, 72 h; series mostly up to 28.7 µM
# Summary of the method: (§1)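 Parasite proliferation within erythrocytes, 72 h exposure. Endpoint: SYBR Green I fluorescence after overnight lysis at room temperature. Controls: 0.29 uM artemisinin, DMSO.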
# PC15 = experiment: as above; details: P. falciparum in erythrocytes, SYBR Green DNA, 72 h; series mostly up to 28.7 µM
# Summary of the method: as §1
# PC26 = experiment: as above; details: P. falciparum in erythrocytes, SYBR Green DNA, 72 h; series mostly up to 28.7 µM
# Summary of the method: as §1
# PC49 = experiment: as above; details: P. falciparum in erythrocytes, SYBR Green DNA, 72 h; series mostly up to 28.7 µM
# Summary of the method: as §1
# SC27B = experiment: as above; details: P. falciparum in erythrocytes, SYBR Green DNA, 72 h; series mostly up to 28.7 µM
# Summary of the method: as §1
# TAB113 = experiment: as above; details: P. falciparum in erythrocytes, SYBR Green DNA, 72 h; series mostly up to 28.7 µM
# Summary of the method: as §1
# TAB165 = experiment: as above; details: P. falciparum in erythrocytes, SYBR Green DNA, 72 h; series mostly up to 28.7 µM
# Summary of the method: as §1
# W2 = experiment: as above; details: P. falciparum in erythrocytes, SYBR Green DNA, 72 h; series mostly up to 28.7 µM
# Summary of the method: as §1
# CRL-7250 [1] = experiment: Cytotoxic Profiling of Annotated Libraries Using Quantitative High-Throughput Screening (AID 1296008); details: Five cell lines viability, CellTiter-Glo ATP luminescence, 48-72 h; max response: hits give low values; note: potency is the fitted concentration of half-maximal effect
# Summary of the method: (§2)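 Compounds were pin-transferred onto cells and incubated 48 or 72 hr at 37 degree Celsius, 95% humidity. CellTiter-Glo was added, plates sat 10 min at room temperature, then ATP-coupled luminescence was imaged as the viability read-out.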
# HEK293 = experiment: as above; details: Five cell lines viability, CellTiter-Glo ATP luminescence, 48-72 h; max response: hits give low values
# Summary of the method: as §2
# HaCat [2] = experiment: as above; details: Five cell lines viability, CellTiter-Glo ATP luminescence, 48-72 h; max response: hits give low values
# Summary of the method: as §2
# KB-3-1 = experiment: as above; details: Five cell lines viability, CellTiter-Glo ATP luminescence, 48-72 h; max response: hits give low values
# Summary of the method: as §2
# NIH3T3 = experiment: as above; details: Five cell lines viability, CellTiter-Glo ATP luminescence, 48-72 h; max response: hits give low values
# Summary of the method: as §2
# MCC-13 = experiment: qHTS assay to identify novel small-molecules to repurpose for Merkel cell carcinoma treatment (AID 1296009); details: MCC and control cell lines, CellTiter-Glo viability, 72 h; series mostly up to 46 µM
# Summary of the method: (§3)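 qHTS format: cells treated with library compounds in DMSO across 8 (NPC) or 11 (MIPE) concentrations. Readout after 72 hr at 37 degree celsius was CellTiter-Glo luminescence.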
# MKL-1 = experiment: as above; details: MCC and control cell lines, CellTiter-Glo viability, 72 h; series mostly up to 46 µM
# Summary of the method: as §3
# TAB109 = experiment: qHTS profiling for inhibitors of Plasmodium falciparum proliferation (AID 504749); note: potency is the fitted concentration of half-maximal effect; details: P. falciparum in erythrocytes, SYBR Green DNA, 72 h; series mostly up to 28.7 µM
# Summary of the method: as §1
# MCC-26 = experiment: qHTS assay to identify novel small-molecules to repurpose for Merkel cell carcinoma treatment (AID 1296009); details: MCC and control cell lines, CellTiter-Glo viability, 72 h; series mostly up to 46 µM
# Summary of the method: as §3
# CRL-7250 [3] = experiment: as above; details: MCC and control cell lines, CellTiter-Glo viability, 72 h; at 44.8 µM (top of the series) unless noted
# Summary of the method: as §3
# HACAT [4] = experiment: as above; details: MCC and control cell lines, CellTiter-Glo viability, 72 h; at 44.8 µM (top of the series) unless noted
# Summary of the method: as §3
# HEK293T = experiment: as above; details: MCC and control cell lines, CellTiter-Glo viability, 72 h; at 44.8 µM (top of the series) unless noted
# Summary of the method: as §3
# Note: nearly all actives have a fitted effect of over 60% in size.
smiles,measurement,setting,value
CCC1(c2ccccc2)C(=O)N(COC)C(=O)N(COC)C1=O,Potency,PAD,inactive
same,Potency,PC15,inactive
same,Potency,PC26,inactive
same,Potency,PC49,inactive
same,Potency,SC27B,inactive
same,Potency,TAB113,inactive
same,Potency,TAB165,inactive
same,Potency,W2,inactive
same,max response,CRL-7250 [1],-1.83%
same,max response,HEK293,3.09%
same,max response,HaCat [2],3.73%
same,max response,KB-3-1,-3.81%
same,outcome,NIH3T3,inactive
same,outcome,MCC-13,inactive
same,Potency,MKL-1,inactive
CC(C)C[C@H](CN)CC(=O)O,max response,CRL-7250 [1],-0.456%
same,max response,HEK293,2.24%
same,max response,HaCat [2],-0.0678%
same,max response,KB-3-1,-13.5% and 1.18%
same,max response,NIH3T3,-13.2%
same,outcome,MCC-13,inactive
same,Potency,MKL-1,inactive
CC(C)NC(C)C,Potency,PAD,inactive
same,Potency,PC15,inactive
same,Potency,PC26,inactive
same,Potency,SC27B,inactive
same,Potency,TAB109,inactive
same,Potency,TAB113,inactive
same,Potency,TAB165,inactive
same,Potency,W2,inactive
same,max response,CRL-7250 [1],1.83%
same,max response,HEK293,1.45%
same,max response,HaCat [2],1.53%
same,max response,KB-3-1,13.4%
same,outcome,NIH3T3,inactive
same,outcome,MCC-13,inactive
same,Potency,MCC-26,inactive
same,Potency,MKL-1,inactive
COP(=S)(OC)Oc1ccc(S(=O)(=O)N(C)C)cc1,Potency,PAD,inactive
same,Potency,PC15,inactive
same,Potency,PC26,inactive
same,Potency,PC49,inactive
same,Potency,SC27B,inactive
same,Potency,TAB109,inactive
same,Potency,TAB113,inactive
same,Potency,TAB165,inactive
same,Potency,W2,inactive
same,max response,CRL-7250 [1],4.64%
same,max response,HEK293,-6.52%
same,max response,HaCat [2],-5.18%
same,max response,KB-3-1,-10.7%
same,max response,NIH3T3,-0.737%
same,outcome,MCC-13,inactive
same,Potency,MCC-26,inactive
same,Potency,MKL-1,inactive
Nc1ccc([As](=O)(O)O)cc1,Potency,PAD,inactive
same,Potency,PC15,inactive
same,Potency,PC26,inactive
same,Potency,PC49,inactive
same,Potency,SC27B,inactive
same,Potency,TAB109,inactive
same,Potency,TAB113,inactive
same,Potency,TAB165,inactive
same,max response,CRL-7250 [1],1.05%
same,max response,HEK293,-6.15%
same,max response,HaCat [2],-3.33%
same,max response,KB-3-1,-4.72%
same,outcome,NIH3T3,inactive
same,outcome,MCC-13,inactive
same,Potency,MCC-26,inactive
same,Potency,MKL-1,inactive
CC(C)(N)Cc1ccccc1Cl,outcome,CRL-7250 [1],inactive
same,outcome,HEK293,inactive
same,outcome,HaCat [2],inactive
same,max response,NIH3T3,-1.53%
same,outcome,CRL-7250 [3],inactive
same,outcome,HACAT [4],inactive
same,outcome,HEK293T,inactive
same,outcome,MCC-13,inactive
same,Potency,MCC-26,inactive
same,Potency,MKL-1,inactive
Nc1ccccc1C(=O)O,Potency,PAD,inactive
same,Potency,PC15,inactive
same,Potency,PC26,inactive
same,Potency,PC49,inactive
same,Potency,SC27B,inactive
same,Potency,TAB109,inactive
same,Potency,TAB113,inactive
same,Potency,TAB165,inactive
same,Potency,W2,inactive
same,max response,CRL-7250 [1],-2.31%
same,max response,HEK293,-5.49%
same,outcome,HaCat [2],inactive
same,max response,KB-3-1,-19.2%
same,max response,NIH3T3,3.28%
same,outcome,HACAT [4],inactive
same,outcome,MCC-13,inactive
same,Potency,MKL-1,inactive
NCCc1ccc(O)cc1,Potency,PAD,inactive
same,Potency,PC15,inactive
same,Potency,PC26,inactive
same,Potency,PC49,inactive
same,Potency,SC27B,inactive
same,Potency,TAB109,inactive
same,Potency,TAB113,inactive
same,Potency,TAB165,inactive
same,Potency,W2,inactive
same,max response,CRL-7250 [1],-9.28%
same,outcome,HEK293,inactive
same,max response,HaCat [2],1.28%
same,max response,KB-3-1,-7.48%
same,outcome,NIH3T3,inactive
same,outcome,HEK293T,inactive
same,outcome,MCC-13,inactive
same,Potency,MCC-26,inactive
same,Potency,MKL-1,inactive
O=c1[nH]c2ccccc2n1C1CCNCC1,outcome,CRL-7250 [1],inactive
same,max response,HEK293,-4.64%
same,max response,HaCat [2],3.09%
same,outcome,NIH3T3,inactive
same,outcome,CRL-7250 [3],inactive
same,outcome,MCC-13,inactive
same,Potency,MCC-26,inactive
same,Potency,MKL-1,inactive
CC(C)(C)NCC(O)c1ccccc1Cl (centres undefined),Potency,PC49,12.6 µM (active)
same,Potency,W2,6.01 µM (active)
same,max response,CRL-7250 [1],-15.1%
same,max response,HEK293,-2.46%
same,max response,HaCat [2],-8.54%
same,max response,KB-3-1,2.34%
same,max response,NIH3T3,-6.71%
same,outcome,MCC-13,inactive
same,Potency,MCC-26,inactive
same,Potency,MKL-1,inactive
CN1C(=O)NC(=O)C(C)(C2=CCCCC2)C1=O (centres undefined),Potency,PAD,inactive
same,Potency,PC15,inactive
same,Potency,PC26,inactive
same,Potency,PC49,inactive
same,Potency,SC27B,inactive
same,Potency,TAB109,inactive
same,Potency,TAB113,inactive
same,Potency,TAB165,inactive
same,Potency,W2,inactive
same,max response,CRL-7250 [1],-9.98%
same,outcome,HEK293,inactive
same,max response,HaCat [2],-13.8%
same,max response,KB-3-1,-0.631% and -0.133%
same,outcome,NIH3T3,inactive
same,outcome,HEK293T,inactive
same,outcome,MCC-13,inactive
same,Potency,MCC-26,inactive
same,Potency,MKL-1,inactive
CCN[C@@H](C)Cc1ccccc1,max response,CRL-7250 [1],-24.3%
same,max response,HEK293,-15.1%
same,max response,HaCat [2],-12.1%
same,max response,KB-3-1,4.57%
same,max response,NIH3T3,-15.7%
same,outcome,MCC-13,inactive
same,Potency,MCC-26,inactive
same,Potency,MKL-1,inactive
CCN(CC)C(=O)[C@@H]1C=C2c3cccc4[nH]cc(c34)C[C@H]2N(C)C1,max response,CRL-7250 [1],-10.2%
same,Potency,HEK293,80 µM (active)
same,max response,HaCat [2],1.44%
same,max response,KB-3-1,1.43% and -14.9%
same,outcome,MCC-13,inactive
Clc1cccc(SC2CCNCC2)n1,Potency,PAD,inactive
same,Potency,PC15,inactive
same,Potency,PC26,inactive
same,Potency,PC49,inactive
same,Potency,SC27B,inactive
same,Potency,TAB109,inactive
same,Potency,TAB113,inactive
same,Potency,TAB165,inactive
same,Potency,W2,inactive
same,max response,CRL-7250 [1],-0.448%
same,max response,HEK293,1.87%
same,max response,HaCat [2],-6.24%
same,max response,KB-3-1,-11.2%
same,max response,NIH3T3,4.41%
same,outcome,MCC-13,inactive
same,Potency,MCC-26,inactive
same,Potency,MKL-1,inactive
Cc1ncsc1CCCl,Potency,PAD,inactive
same,Potency,PC15,inactive
same,Potency,PC26,inactive
same,Potency,PC49,inactive
same,Potency,SC27B,inactive
same,Potency,TAB109,inactive
same,Potency,TAB113,inactive
same,Potency,TAB165,inactive
same,Potency,W2,inactive
same,max response,CRL-7250 [1],3.36%
same,max response,HEK293,-8.24%
same,max response,HaCat [2],-12.7%
same,max response,KB-3-1,6.67%
same,max response,NIH3T3,0.655%
same,outcome,MCC-13,inactive
same,Potency,MCC-26,inactive
same,Potency,MKL-1,inactive
